Active and inactive are the calls of the source. Rule for the calls: active = hit-call score of the fitted dose curve at least 0.9, where 1 is the maximum; inactive = score below 0.9.
molecular target: Bile acid receptor (Homo sapiens) (UniProt Q96RI1); experiment: ATG_IR1_CIS: Attagene CIS-FACTORIAL HepG2 Assay for human Nuclear Receptor Subfamily 1 Group H Member 4 (NR1H4), IR1 submotif (AID 2282946); details: IR1 reporter transcription, actives raise or lower the signal
In short: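 Transient MRTU transfection, HepG2; 24 h dosing; RNA → RT-PCR → 6-FAM primer extension → HpaI digest → capillary electrophoresis fluorescence. Gain/loss of signal fitted relative to DMSO.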

Sequence of Bile acid receptor (Homo sapiens) (Q96RI1 whole entry, looked up): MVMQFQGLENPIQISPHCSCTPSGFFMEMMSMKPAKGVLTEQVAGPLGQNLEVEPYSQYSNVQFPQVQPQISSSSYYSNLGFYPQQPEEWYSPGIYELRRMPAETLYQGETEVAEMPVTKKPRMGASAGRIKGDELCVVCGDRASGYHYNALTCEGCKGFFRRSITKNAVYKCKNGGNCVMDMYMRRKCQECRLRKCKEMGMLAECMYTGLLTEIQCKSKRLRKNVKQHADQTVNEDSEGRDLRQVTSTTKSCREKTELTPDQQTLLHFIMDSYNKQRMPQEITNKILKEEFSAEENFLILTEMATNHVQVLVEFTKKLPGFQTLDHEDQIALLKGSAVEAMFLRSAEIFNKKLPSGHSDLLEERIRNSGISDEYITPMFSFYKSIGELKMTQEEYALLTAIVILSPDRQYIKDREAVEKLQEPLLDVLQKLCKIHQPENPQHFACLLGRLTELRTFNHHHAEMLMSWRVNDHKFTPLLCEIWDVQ

Compound	outcome
C=C(C)C(=O)OCC(F)(F)C(F)(F)C(F)(F)F	inactive
O=P(O)(O)OCCC(F)(F)C(F)(F)C(F)(F)C(F)(F)C(F)(F)C(F)(F)F	inactive
CC(=O)Nc1ccc(N=Nc2cc(C)ccc2O)cc1	inactive
CCc1c(Br)c(Br)c(Br)c(Br)c1Br	inactive
CC(C)(C)c1ccc(OC2CCCCC2O)cc1 (centres undefined)	inactive
CC(C)OC(=O)c1ccccc1C(=O)OC(C)C	inactive
CN(C)Cc1ccccc1O	inactive
CCc1ccc(C(c2ccc(CC)cc2)C(Cl)Cl)cc1	inactive
CC(C)c1ccccc1N	inactive
COC(=O)CCC(F)(F)C(F)(F)C(F)(F)C(F)(F)F	inactive
C=CC(=O)OCC(F)(F)C(F)(F)C(F)(F)C(F)(F)C(F)(F)C(F)(F)C(F)(F)F	inactive
O=S(=O)(O)c1ccc2ccccc2c1	inactive
CCCCC(CC)COP(=O)(O)OCC(CC)CCCC (centres undefined)	inactive
COC(=O)C1CCC(C(=O)OC)CC1 (centres undefined)	inactive
Nc1cc(Cl)c(N)c(Cl)c1	inactive
O=C(O)C(F)(F)C(F)(F)OC(F)(F)F	inactive
CC(C)=CCCC(C)CCOC(=O)C(C)C (centres undefined)	inactive
N=C(N)C(F)(F)C(F)(F)C(F)(F)C(F)(F)C(F)(F)C(F)(F)C(F)(F)F	inactive
O=C(Cl)C(F)(F)C(F)(F)C(F)(F)C(F)(F)C(F)(F)C(F)(F)C(F)(F)C(F)(F)F	inactive
C=CC(F)(F)C(F)(F)C(F)(F)C(F)(F)C(F)(F)C(F)(F)C(F)(F)C(F)(F)F	inactive
CS(C)(=O)=O	inactive
O=C(O)C(F)(F)C(F)(F)C(F)(F)C(F)(F)C(F)(F)C(F)(F)C(F)(F)C(F)(F)C(F)(F)C(F)(F)C(F)(F)C(F)(F)F	inactive
O=C(O)C(F)(F)C(F)(F)C(F)(F)C(F)(F)F	inactive
Cc1ccc(S(=O)(=O)OCC(F)(F)C(F)(F)C(F)(F)C(F)(F)C(F)(F)C(F)F)cc1	inactive
C=C(C)C(=O)OCC(F)(F)C(F)(F)C(F)(F)C(F)(F)C(F)(F)C(F)(F)C(F)(F)F	inactive
FC(F)(F)C(F)(F)C(F)(F)C(F)(F)C(F)(F)C(F)(F)CCS	inactive
CCCCCC=O	inactive
CCCCCCCCC(F)(F)C(F)(F)C(F)(F)C(F)(F)C(F)(F)C(F)(F)F	inactive
O=S(=O)(OCCOC(F)(F)F)C(F)(F)F	inactive

From PubChem BioAssay (EPA / NIEHS)
